A selection: hits, their analogues and other compounds. The true share with any hit is near 19%.
HT1080NT lethal – qHTS for induction of synthetic lethality in tumor cells producing 2HG: qHTS for the HT-1080-NT fibrosarcoma cell line | actives 1.6% (n = 360,000) | Potency, µM (doses to about 46.1 µM), most hits filed as cytotoxic | AID 686970, 2013 | HT-1080-NT fibrosarcoma viability, CellTiter-Glo ATP luminescence, 48 h;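 also: NT is the 2HG producing partner of a matched IDH1 knockdown line; nearly all actives have a fitted effect of over 55% in size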
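Toxicity toward the 2HG-producing NT line was scored as %Activity, normalised to DMSO and no-cell wells, from CellTiter-Glo luminescence after 48 hours' treatment.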
IL-1B inflam inh – qHTS for Inhibitors of Inflammasome Signaling: IL-1-beta AlphaLISA Primary Screen; actives 4.7% (n = 360,000); AID 743279, 2014; activity change, % at 57.5 µM; THP-1 LPS/ATP IL-1B secretion, AlphaLISA, 16 h; hits give low values; in the data active = activity change below about -50%; inconclusive = mostly about -30% to -49%
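Secreted IL-1B measured by AlphaLISA bead assay after 16 h compound exposure of THP-1 cells; compounds (final up to 57.5 uM) added 1 h before LPS (250 ng/mL) and ATP (1.25 mM) stimulation; lower signal means less secretion.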
TDP1 cell noCPT – qHTS for Inhibitors of human tyrosyl-DNA phosphodiesterase 1 (TDP1): qHTS in cells in absence of CPT | DT40 Tdp1-/- hTDP1 cells, no CPT, ATP luminescence, 48 h | Potency, µM (highest dose often 46.2 µM), usual class: inhibitors | actives 15% (n = 420,000) | AID 686978, 2013; also: nearly all actives have a fitted effect of over 55% in size
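A cellular qHTS used chicken DT40 cells lacking endogenous Tdp1 but carrying stably transfected human TDP1. Compounds were applied without camptothecin, and cell growth kinetics were judged by ATP-dependent luminescence after ≥48 hr.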
HT1080 IDH1KD tx – qHTS for induction of synthetic lethality in tumor cells producing 2HG: qHTS for the HT-1080-IDH1KD cell line | Potency, µM (series often up to 46.1 µM), hits mostly cytotoxic | HT-1080 IDH1 knockdown viability, ATP luminescence, 48 h | actives 2% (n = 360,000)
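After a 2 h attachment period, IDH1KD HT-1080 cells took pin-transferred compound for 48 h at 37 °C; ATP-based luminescence after 10 min room-temperature reagent incubation reported viability.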
DT40 TDP1 CPT – qHTS for Inhibitors of human tyrosyl-DNA phosphodiesterase 1 (TDP1): qHTS in cells in presence of CPT. chicken DT40 Tdp1-/-;hTDP1 cells + 20 nM CPT, ATP luminescence, 48 h. Potency, µM (top dose mostly 46.2 µM), most hits filed as inhibitors. actives 12% (n = 420,000); also: nearly all actives have a fitted effect of over 55% in size
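Chicken DT40 Tdp1-/- cells complemented with human TDP1, 400 cells/well, exposed to compounds plus 20 nM camptothecin for at least 48 h at 37 C; viability read as ATP content by CellTiter-Glo luminescence.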
Large screens that a line does not name were inactive. Unless noted, calls follow the shape of the dose curve; as a rule, active = well fitted curve in the direction sought with a large enough effect; inconclusive = small, poorly fitted or top-dose-only effect, or another doubt; inactive = no such curve, though single readings can be large; an effect the other way counts as inactive or inconclusive.

O=C(NCc1ccccn1)C1C2C=CC(C2)C1C(=O)Nc1ccc(F)cc1 (stereo not drawn)	none
Cc1ccc(CNC(=O)CSc2c(C(C)C)cnc3c2c(=O)n(C)c(=O)n3C)cc1	TDP1 cell noCPT 25.9µM, DT40 TDP1 CPT 14.6µM (no result: HT1080NT lethal, IL-1B inflam inh, HT1080 IDH1KD tx)
CCS(=O)(=O)C1=NN2C(=N)/C(=C\c3ccc(OCCOc4cccc(OC)c4)c(OC)c3)C(=O)N=C2S1	none
Nc1[nH]c(=S)[nH]c(=O)c1N=O	none (no result: HT1080NT lethal, IL-1B inflam inh, HT1080 IDH1KD tx)
C=CCN([C@@H](CC(C)C)C(=O)OC)S(=O)(=O)N(CC=C)[C@@H](CC(C)C)C(=O)OC	TDP1 cell noCPT 18µM, DT40 TDP1 CPT inconclusive
CCOC(=O)c1c(C)n(-c2ccccc2)c2ccc(O)cc12	TDP1 cell noCPT inconclusive
Cc1ccc(-c2[nH]ncc2/C=N/n2c(COc3ccccc3)nc3ccccc3c2=O)cc1	HT1080NT lethal inconclusive, IL-1B inflam inh -92, TDP1 cell noCPT inconclusive, HT1080 IDH1KD tx inconclusive, DT40 TDP1 CPT inconclusive
O=C(NCCc1ccccc1)C1CCN(C(=O)N2CCOc3ccccc32)CC1	TDP1 cell noCPT inconclusive
CCOc1cc(/C=C\[N+](=O)[O-])ccc1OCC(=O)Nc1ccccc1C	HT1080NT lethal 2.91µM, TDP1 cell noCPT 0.581µM, HT1080 IDH1KD tx 6.51µM, DT40 TDP1 CPT 0.92µM
Cc1ccccc1NS(=O)(=O)c1ccc(C(=O)N2CCCC(C(F)(F)F)C2)cc1 (stereo not drawn)	TDP1 cell noCPT 12µM, DT40 TDP1 CPT inconclusive
COc1cccc(CNC(=O)COC(=O)C2CCN(c3ccc(C(F)(F)F)cn3)CC2)c1	DT40 TDP1 CPT inconclusive
CCC(=O)Nc1ccc2c(c1)OC[C@@H](C)NC[C@@H](C)[C@@H](OC)CN(C)C2=O	HT1080 IDH1KD tx inconclusive
Cc1cc(C)cc(NC(=O)C2CCN(c3nnc(-n4c(C)ccc4C)s3)CC2)c1	TDP1 cell noCPT inconclusive (no result: HT1080NT lethal, IL-1B inflam inh, HT1080 IDH1KD tx)
COc1cc(NC(=O)c2ccccc2)c(OC)cc1NC(=O)Cc1ccc(F)cc1	TDP1 cell noCPT 21µM
Cc1c(C)c2c(OCC(=O)NCc3cccnc3)cc3c(c2oc1=O)CCC(C)(C)O3	none
COc1ccccc1NC(=O)c1ccc(S(=O)(=O)NCc2ccco2)cc1	TDP1 cell noCPT inconclusive, DT40 TDP1 CPT inconclusive
Cc1ccc([N+](=O)[O-])cc1NC(=O)CN(C(=O)c1ccc(Cl)cc1)C1CCCCC1	TDP1 cell noCPT 18µM, HT1080 IDH1KD tx inconclusive, DT40 TDP1 CPT 21µM
CC(OC(=O)CCC(=O)N1CCN(S(=O)(=O)c2ccc3ccccc3c2)CC1)C(=O)NC(N)=O (stereo not drawn)	none
CCOC(=O)Cn1c(=NC(=O)c2cc(-c3cccs3)nc3ccccc23)sc2cc(S(N)(=O)=O)ccc21	HT1080NT lethal inconclusive, TDP1 cell noCPT 16.4µM, DT40 TDP1 CPT 23.1µM
COc1ccc(N(C(=O)c2snc(C(N)=O)c2N)C(C(=O)NC2CCCC2)c2ccc3ncccc3c2)cc1 (stereo not drawn)	DT40 TDP1 CPT inconclusive
Cc1cc(C)nc(SCc2nnc(SCC(=O)Nc3cc(C(F)(F)F)ccc3Cl)o2)n1	none
CN(C(=O)c1ccc(NC(=O)Cc2cccc([N+](=O)[O-])c2)cc1)C1CCCC1	IL-1B inflam inh inconclusive, DT40 TDP1 CPT inconclusive
O=C(Nc1ccc(F)cc1)Nc1nnc(Cc2ccccc2F)s1	TDP1 cell noCPT 13µM, DT40 TDP1 CPT 16µM
COc1ccc(CCn2c(C(C)C)nc3c(c(=O)c4ccccc4n3C)c2=O)cc1	TDP1 cell noCPT 12µM, HT1080 IDH1KD tx inconclusive, DT40 TDP1 CPT 16µM
CCOCCCn1c(SCC(=O)Nc2ccc(C)cc2)nc2ccccc2c1=O	TDP1 cell noCPT 15µM, DT40 TDP1 CPT 16µM (no result: HT1080NT lethal, IL-1B inflam inh, HT1080 IDH1KD tx)
CCn1c(C)c(C2=CCN(S(=O)(=O)c3ccccc3)CC2)c2ccccc21	TDP1 cell noCPT inconclusive, DT40 TDP1 CPT inconclusive
O=C(NCCN1CCOCC1)C(=O)NCC1OCCN1S(=O)(=O)c1ccc(Cl)cc1 (stereo not drawn)	none
CCCCC1CC(CSC(=N)N)OC1=O (stereo not drawn)	TDP1 cell noCPT inconclusive, DT40 TDP1 CPT inconclusive
CC(=O)Nc1ccc(S(=O)(=O)NC2(c3ccccc3)C(=O)N(C)C(=O)N(C)C2=O)cc1	none
COc1ccc(Nc2cc(C(=O)NCCc3ccccc3)c3ccccc3n2)cc1OC	none (no result: HT1080NT lethal, IL-1B inflam inh, HT1080 IDH1KD tx)
CC(O)COCC1OC2OC3C(COCC(C)O)OC(OC4C(COCC(C)O)OC(OC5C(COCC(C)O)OC(OC6C(COCC(C)O)OC(OC7C(COCC(C)O)OC(OC8C(COCC(C)O)OC(OC1C(OCC(C)O)C2OCC(C)O)C(OCC(C)O)C8OCC(C)O)C(OCC(C)O)C7OCC(C)O)C(OCC(C)O)C6OCC(C)O)C(OCC(C)O)C5OCC(C)O)C(OCC(C)O)C4OCC(C)O)C(OCC(C)O)C3OCC(C)O (stereo not drawn)	none (no result: HT1080NT lethal, IL-1B inflam inh, HT1080 IDH1KD tx)
CCOC(=O)C1=CCN(S(=O)(=O)c2ccccc2C)C1c1ccc(Cl)cc1 (stereo not drawn)	HT1080NT lethal inconclusive, TDP1 cell noCPT 14.6µM, HT1080 IDH1KD tx inconclusive, DT40 TDP1 CPT inconclusive
CC(=O)NCCNc1nc2cc(-c3ccccc3)sc2c(=O)n1C	TDP1 cell noCPT inconclusive, DT40 TDP1 CPT inconclusive
Cn1c(SCC(=O)Nc2cc(C(C)(C)C)nn2-c2ccccc2)nc2ccccc21	TDP1 cell noCPT 12µM, DT40 TDP1 CPT inconclusive
CCOc1ccc2nc(NC(=O)C3CCCN(S(=O)(=O)c4cccc5nonc45)C3)sc2c1 (stereo not drawn)	TDP1 cell noCPT 16µM, HT1080 IDH1KD tx inconclusive, DT40 TDP1 CPT inconclusive
COc1ccc(CNC(=O)c2ccc3nc(C)c(N(C)Cc4ccc(NC(C)=O)cc4)n3c2)cc1	TDP1 cell noCPT 16.4µM, DT40 TDP1 CPT 13µM
CCCCNC(=O)c1cc2n(n1)C(C(F)(F)F)CC(c1ccccc1)N2 (stereo not drawn)	none
O=S(=O)(c1cccc(Cl)c1)N1CCSc2ccccc21	none
Cc1cc(C)c2nc(C)cc(Nc3ccc(C(=O)NCCO)cc3)c2c1	IL-1B inflam inh -89.7, TDP1 cell noCPT inconclusive
COc1ccc(NC(=O)CSc2nnc3ccc(-c4ccccn4)nn23)cc1OC	DT40 TDP1 CPT inconclusive
COc1ccc(CNc2nc3c(S(=O)(=O)c4ccccc4)nnn3c3ccc(Cl)cc23)cc1	DT40 TDP1 CPT inconclusive (no result: HT1080NT lethal, IL-1B inflam inh, HT1080 IDH1KD tx)
O=C(CCCN1C(=O)/C(=C/c2ccccc2)SC1=S)Nc1ccccc1O	HT1080NT lethal inconclusive, IL-1B inflam inh -93.0, TDP1 cell noCPT inconclusive, HT1080 IDH1KD tx inconclusive, DT40 TDP1 CPT inconclusive
COc1cc2c(cc1OC)C(C)N(C(=S)Nc1ccccc1)CC2 (stereo not drawn)	TDP1 cell noCPT inconclusive
CCOC(=O)c1[nH]c2c(c1Cc1ccccc1)C(=O)CC(c1ccc(Cl)cc1)C2 (stereo not drawn)	TDP1 cell noCPT 23µM, DT40 TDP1 CPT 16µM (no result: HT1080NT lethal, IL-1B inflam inh, HT1080 IDH1KD tx)
Cc1ccccc1C(=O)N1CCN(c2ccc(NC(=O)CSc3ccc(Cl)cc3)cc2)CC1	IL-1B inflam inh -72.1, TDP1 cell noCPT 10.3µM, HT1080 IDH1KD tx inconclusive, DT40 TDP1 CPT 16.4µM
CN(Cc1ccc(Cl)cc1)C(=O)CNC(=O)C12CC3CC(CC(C3)C1)C2	TDP1 cell noCPT inconclusive, DT40 TDP1 CPT 18µM
O=C(CSC1=Nc2ccccc2N=C(c2ccc(F)cc2)C1)NCc1ccc(F)cc1	DT40 TDP1 CPT inconclusive (no result: HT1080NT lethal, IL-1B inflam inh, HT1080 IDH1KD tx)
COc1ccc(OC)c(CNC(=O)c2ccc(NC(=O)c3nsc4ccccc34)cc2)c1	TDP1 cell noCPT 18µM, DT40 TDP1 CPT inconclusive (no result: HT1080NT lethal, IL-1B inflam inh, HT1080 IDH1KD tx)
